According to PubChem BioAssay AID1159580 (chemical genetic matrix, 2015):
Where “and” joins values, the source holds several entries; their conditions need not be identical. Equal values may be shown once. Out of some 5,500 compounds screened, about 2,000 (36%) were called active. Another 18% or so got no clear call; they are omitted. Cut-off read from the data, not from the text of the source: active = normalized growth mostly below about 0.91 (no sharp cut-off); inconclusive = no clear call, values can overlap the other calls; inactive = mostly above about 0.92. This is one part of the list.

Assay: chemical genetic growth profiling, strain panel (AID 1159580);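 note: tested at 20 µM; growth read once vehicle control cultures reached saturation at 30 °C; 1 = growth at the plate median or of vehicle wells; lower values mean less growth of the strain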
Settings: S. cerevisiae deletion strains, growth OD

Measured: normalized growth

COc1ccc(C(=O)/C=C/c2ccccc2)cc1
inactive: locus YAL021C, strain ccr4, stronger effect = lower value 1.01 | locus YAL026C, strain drs2, stronger effect = lower value 0.924 | locus YAL030W, strain snc1, stronger effect = lower value 0.951 | locus YBL061C, strain skt5, stronger effect = lower value 0.947 | locus YBR171W, strain sec66, stronger effect = lower value 0.939 | locus YBR229C, strain ROT2, stronger effect = lower value 0.991 | locus YBR231C, strain swc5, stronger effect = lower value 0.927 | locus YBR279W, strain paf1, stronger effect = lower value 0.951 | locus YCL069W, strain vba3, stronger effect = lower value 0.944 | locus YCR088W, strain abp1, stronger effect = lower value 0.965 | locus YDL005C, strain med2, stronger effect = lower value 0.992 | locus YDL035C, strain GPR1, stronger effect = lower value 0.921 | locus YDL040C, strain nat1, stronger effect = lower value 1.01 | locus YDL101C, strain DUN1, stronger effect = lower value 0.941 | locus YDL185W, strain tfp1, stronger effect = lower value 0.942 | locus YDR001C, strain nth1, stronger effect = lower value 0.982 | locus YDR069C, strain doa4, stronger effect = lower value 0.995 | locus YDR150W, strain NUM1, stronger effect = lower value 1.01 | locus YDR159W, strain sac3, stronger effect = lower value 0.956 | locus YDR162C, strain NBP2, stronger effect = lower value 0.965 | locus YDR195W, strain ref2 1.1 | locus YDR297W, strain sur2, stronger effect = lower value 0.939 | locus YDR334W, strain swr1, stronger effect = lower value 0.999 | locus YDR388W, stronger effect = lower value 0.955 | locus YEL037C, strain rad23, stronger effect = lower value 0.982 | locus YER015W, strain faa2, stronger effect = lower value 0.956 | locus YER111C, strain swi4, stronger effect = lower value 0.968 | locus YER167W, strain BCK2, stronger effect = lower value 0.994 | locus YFR010W, strain ubp6, stronger effect = lower value 0.96 | locus YGL167C, strain pmr1, stronger effect = lower value 0.971 | locus YHR013C, strain ard1, stronger effect = lower value 0.947 | locus YHR027C, strain rpn1, stronger effect = lower value 0.939 | locus YHR079C, strain IRE1 (second series), stronger effect = lower value 0.932 | locus YHR094C, strain hxt1, stronger effect = lower value 0.941 | locus YIL066C, strain RNR3, stronger effect = lower value 0.919 | locus YIL073C, strain SPO22, stronger effect = lower value 0.889 | locus YIL125W, strain kgd1, stronger effect = lower value 0.985 | locus YJL092W, strain hpr5, stronger effect = lower value 0.965 | locus YJL115W, strain asf1, stronger effect = lower value 0.984 | locus YJL134W, strain LCB3, stronger effect = lower value 0.99 | locus YJL154C, strain vps35, stronger effect = lower value 0.995 | locus YJL168C, strain set2, stronger effect = lower value 0.959 | locus YJL187C, strain SWE1 (second series), stronger effect = lower value 0.908 | locus YJR066W, strain TOR1, stronger effect = lower value 0.841 | locus YKL068W, stronger effect = lower value 0.983 | locus YKL085W, strain MDH1 (second series), stronger effect = lower value 0.974 | locus YKL085W, strain MDH1, stronger effect = lower value 0.974 | locus YKL190W, strain CNB1, stronger effect = lower value 1.01 | locus YKR026C, strain gcn3, stronger effect = lower value 0.983 | locus YKR091W, strain srl3, stronger effect = lower value 0.982 | locus YLL026W, stronger effect = lower value 0.971 | locus YLL041C, strain sdh2, stronger effect = lower value 0.999 | locus YLR039C, strain RIC1, stronger effect = lower value 0.792 | locus YLR058C, strain SHM2, stronger effect = lower value 0.899 | locus YLR102C, strain apc9, stronger effect = lower value 0.964 | locus YLR258W, strain gsy2, stronger effect = lower value 0.936 | locus YLR357W, strain rsc2, stronger effect = lower value 0.957 | locus YLR370C, strain arc18, stronger effect = lower value 0.978 | locus YLR384C, strain iki3, stronger effect = lower value 0.969 | locus YML016C, strain PPZ1, stronger effect = lower value 0.947 | locus YML120C, strain ndi1, stronger effect = lower value 0.954 | locus YML124C, strain tub3, stronger effect = lower value 0.958 | locus YMR129W, stronger effect = lower value 0.985 | locus YMR231W, strain pep5, stronger effect = lower value 1 | locus YMR307W, strain GAS1, stronger effect = lower value 0.939 | locus YNL067W, strain RPL9B, stronger effect = lower value 0.954 | locus YNL128W, strain TEP1, stronger effect = lower value 0.922 | locus YNL183C, strain NPR1, stronger effect = lower value 0.838 | locus YNL209W, strain ssb2, stronger effect = lower value 0.968 | locus YNL250W, strain rad50, stronger effect = lower value 0.958 | locus YNL271C, strain bni1, stronger effect = lower value 0.92 | locus YNL322C, strain KRE1 (second series), stronger effect = lower value 0.917 | locus YNR049C, strain mso1, stronger effect = lower value 0.995 | locus YNR052C, strain pop2, stronger effect = lower value 0.941 | locus YOL006C, strain TOP1, stronger effect = lower value 0.664 | locus YOL012C, strain htz1 0.771 | locus YOR001W, strain rrp6, stronger effect = lower value 0.905 | locus YOR061W, strain CKA2, stronger effect = lower value 0.981 | locus YOR069W, strain VPS5, stronger effect = lower value 0.958 | locus YOR070C, strain gyp1, stronger effect = lower value 0.928 | locus YOR080W, strain dia2, stronger effect = lower value 0.981 | locus YOR136W, strain idh2, stronger effect = lower value 0.939 | locus YOR265W, strain rbl2, stronger effect = lower value 0.994 | locus YOR316C, strain cot1, stronger effect = lower value 0.966 | locus YPL240C, strain hsp82, stronger effect = lower value 0.954 | locus YPR119W, strain clb2, stronger effect = lower value 0.964 | locus YPR141C, strain kar3, stronger effect = lower value 0.965
active: locus YBR009C, strain hhf1, stronger effect = lower value 0.825 | locus YBR021W, strain FUR4, stronger effect = lower value 0.782 | locus YBR023C, strain chs3, stronger effect = lower value 0.911 | locus YCL011C, strain gbp2, stronger effect = lower value 0.902 | locus YCL016C, strain dcc1, stronger effect = lower value 0.876 | locus YCL029C, strain bik1, stronger effect = lower value 0.822 | locus YCL061C, strain MRC1, stronger effect = lower value 0.846 | locus YDL074C, strain BRE1, stronger effect = lower value 0.738 | locus YDL192W, strain arf1, stronger effect = lower value 0.832 | locus YDR101C, strain arx1, stronger effect = lower value 0.867 | locus YDR137W, strain rgp1, stronger effect = lower value 0.845 | locus YDR318W, strain mcm21, stronger effect = lower value 0.798 | locus YDR335W, strain msn5, stronger effect = lower value 0.889 | locus YDR392W, strain spt3, stronger effect = lower value 0.194 | locus YDR502C, strain sam2, stronger effect = lower value 0.787 | locus YEL003W, strain gim4, stronger effect = lower value 0.856 | locus YEL061C, strain CIN8 (second series), stronger effect = lower value 0.844 | locus YER016W, strain bim1, stronger effect = lower value 0.91 | locus YER110C, stronger effect = lower value 0.873 | locus YER155C, strain BEM2 (second series), stronger effect = lower value 0.268 | locus YER155C, strain BEM2, stronger effect = lower value 0.686 | locus YGL078C, strain dbp3, stronger effect = lower value 0.906 | locus YGL086W, strain mad1, stronger effect = lower value 0.779 | locus YGL173C, strain kem1, stronger effect = lower value 0.889 | locus YGL227W, strain vid30, stronger effect = lower value 0.892 | locus YGL240W, strain doc1, stronger effect = lower value 0.762 | locus YGL248W, strain PDE1, stronger effect = lower value 0.824 | locus YGL253W, strain hxk2, stronger effect = lower value 0.908 | locus YGR135W, strain pre9, stronger effect = lower value 0.696 | locus YGR252W, strain gcn5, stronger effect = lower value 0.629 | locus YHR079C, strain IRE1, stronger effect = lower value 0.756 | locus YHR129C, strain ARP1, stronger effect = lower value 0.87 | locus YHR142W, strain chs7, stronger effect = lower value 0.767 | locus YHR200W, strain rpn10, stronger effect = lower value 0.866 | locus YIR030C, strain dcg1, stronger effect = lower value 0.888 | locus YJL095W, strain BCK1 (second series), stronger effect = lower value 0.886 | locus YJL095W, strain BCK1, stronger effect = lower value 0.544 and 0.84 | locus YJL129C, strain trk1, stronger effect = lower value 0.859 | locus YJL164C, strain tpk1, stronger effect = lower value 0.887 | locus YJL166W, strain qcr8, stronger effect = lower value 0.746 | locus YJL187C, strain SWE1, stronger effect = lower value 0.917 | locus YKL009W, strain mrt4, stronger effect = lower value 0.834 | locus YKL160W, strain elf1, stronger effect = lower value 0.878 | locus YKR001C, strain vps1, stronger effect = lower value 0.783 | locus YLL001W, strain dnm1, stronger effect = lower value 0.898 | locus YLR027C, strain aat2, stronger effect = lower value 0.846 | locus YLR113W, strain HOG1, stronger effect = lower value 0.628 | locus YLR221C, strain rsa3, stronger effect = lower value 0.809 | locus YLR262C, strain YPT6 (second series), stronger effect = lower value 0.855 | locus YLR268W, strain sec22, stronger effect = lower value 0.818 | locus YLR320W, strain mms22, stronger effect = lower value 0.525 | locus YLR330W, strain CHS5, stronger effect = lower value 0.854 | locus YLR342W, strain FKS1, stronger effect = lower value 0.839 | locus YLR371W, strain rom2, stronger effect = lower value 0.796 | locus YLR418C, strain cdc73, stronger effect = lower value 0.358 | locus YML032C, strain rad52, stronger effect = lower value 0.746 | locus YMR058W, strain fet3, stronger effect = lower value 0.803 | locus YMR078C, strain ctf18, stronger effect = lower value 0.73 | locus YMR125W, strain sto1, stronger effect = lower value 0.856 | locus YMR205C, strain PFK2, stronger effect = lower value 0.707 | locus YMR223W, strain ubp8, stronger effect = lower value 0.852 | locus YNL071W, strain lat1, stronger effect = lower value 0.307 | locus YNL233W, strain BNI4, stronger effect = lower value 0.777 | locus YNL248C, strain rpa49, stronger effect = lower value 0.687 | locus YNL298W, strain CLA4, stronger effect = lower value 0.858 | locus YNL307C, strain MCK1, stronger effect = lower value 0.239 | locus YOL147C, strain pex11, stronger effect = lower value 0.752 | locus YOR083W, strain WHI5, stronger effect = lower value 0.86 | locus YOR106W, strain vam3, stronger effect = lower value 0.823 | locus YOR144C, strain elg1, stronger effect = lower value 0.897 | locus YOR184W, strain ser1, stronger effect = lower value 0.43 | locus YOR231W, strain MKK1, stronger effect = lower value 0.757 | locus YOR270C, strain vph1, stronger effect = lower value 0.613 | locus YOR290C, strain snf2, stronger effect = lower value 0.792 | locus YPL051W, strain arl3, stronger effect = lower value 0.868 | locus YPL078C, strain atp4, stronger effect = lower value 0.799 | locus YPL106C, strain sse1, stronger effect = lower value 0.76 | locus YPL256C, strain CLN2, stronger effect = lower value 0.74 | locus YPR163C, strain tif3, stronger effect = lower value 0.432 | locus YPR167C, strain met16, stronger effect = lower value 0.889 | strain wtn01, stronger effect = lower value 0.811
0.95 (inactive) and 0.812 (active): locus YHR030C, strain SLT2, stronger effect = lower value
